DRD3 agonist: D3 dopamine receptor (human) agonism; P35462; D3R DiscoveRx beta-arrestin cells, luminescence, 90 min; max activation, %; 410,000 compounds, 0.58% hits; in the data active = max activation above about 30%
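Agonist-mode cell screen: cells plated at 1500/well and incubated overnight at 37 °C, then exposed to library compounds for 90 min at 37 °C. Detection reagent was added for 30–60 min at room temperature, and luminescence was read.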
D3 antag: D3 dopamine receptor (human) antagonism; max response, negative = inhibition, %; AID 652054; D3R cells, DiscoveRx beta-arrestin luminescence, antagonist mode; hits give low values; P35462; 360,000 compounds, 2.5% hits; in the data active = max response below about -50%; inconclusive = no clear call, values can overlap the other calls
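Cells expressing the human receptor were seeded at 1500 cells/well, incubated overnight at 37 degrees C in 5% CO2, then exposed to library compounds with dopamine controls for 90 minutes at 37 degrees C before luminescent detection.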
GLP1R ag: agonists of human GLP-1 receptor. P43220. HEK293 GLP-1R CRE-luciferase, luminescence, 4-6 h; cells express a hypersensitive GLP-1R form. Potency, µM (titrated, usually from 45.6 µM), usual class: activators. 380,000 compounds, 0.007% hits. AID 624172
Target sequence (P43220 whole entry, looked up): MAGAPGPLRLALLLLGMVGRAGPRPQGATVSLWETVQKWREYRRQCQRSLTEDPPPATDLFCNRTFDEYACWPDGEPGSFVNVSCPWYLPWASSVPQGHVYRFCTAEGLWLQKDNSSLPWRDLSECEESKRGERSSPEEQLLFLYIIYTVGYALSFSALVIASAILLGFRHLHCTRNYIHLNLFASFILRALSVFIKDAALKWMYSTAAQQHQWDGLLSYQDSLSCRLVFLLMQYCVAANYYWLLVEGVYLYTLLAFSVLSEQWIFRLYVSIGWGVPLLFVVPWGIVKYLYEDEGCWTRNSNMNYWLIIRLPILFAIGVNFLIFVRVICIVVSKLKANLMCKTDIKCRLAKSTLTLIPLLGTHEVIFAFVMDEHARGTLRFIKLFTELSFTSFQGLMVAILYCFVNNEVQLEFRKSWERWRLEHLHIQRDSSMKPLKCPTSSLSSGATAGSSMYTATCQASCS
GLP-1R inv ag: inverse agonists of human GLP-1 receptor | HEK293 GLP-1R CRE-luciferase, luminescence, 24 h; GLP-1R form is constitutively active | Potency, µM (highest dose often 38.3 µM), actives largely listed as inhibitors | 410,000 compounds, 1.6% hits; note: nearly all actives have a fitted effect of over 55% in size
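Readout was luciferase luminescence, measured 12 min after detection reagent at room temperature. Beforehand, GLP-1R reporter HEK293 cells had sat 12 h, then received compounds for 24 hr at 37 deg C.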
A number is an active result; 0 = inactive; ? = inconclusive; - = no result given. This is a sample that favours compounds with a hit; in the whole collection about 4.3% have one here. Unless noted, calls come from the whole dose curve; as a rule, active = well fitted curve in the direction sought with a large enough effect; inconclusive = small, poorly fitted or top-dose-only effect, or another doubt; inactive = no such curve, though single readings can be large; an effect the other way counts as inactive or inconclusive.

SMILES	DRD3 agonist	D3 antag	GLP1R ag	GLP-1R inv ag
O=C(NCCc1ccccc1)c1ccc2c(c1)N(Cc1ccc(F)cc1)C(=O)CS2	0	-	-	?
CN(C)c1ccc(C(CNC(=O)c2ccccc2)N2CCc3ccccc32)cc1 (stereo not given)	0	-	-	0
CCOc1ccc(CC(=O)NCc2ccc3c(c2)CCN3C(C)=O)cc1OCC	0	-	-	0
CC(C)c1ccc(NC(=O)c2cc(S(=O)(=O)N(C)C3CCCCC3)ccc2F)cc1	0	-	-	10µM
Cc1ccc(SC[C@H](c2ccccc2)N2CCN(CC(C)C)CCC2=O)cc1	0	-88.8	0	0
CN(C)CC(CCC(CN(C)C)C(O)(c1ccccc1)c1ccccc1)C(O)(c1ccccc1)c1ccccc1 (stereo not given)	0	?	0	2.82µM
CCOc1cc(CN2CCCC(C(=O)c3cccc(C(F)(F)F)c3)C2)ccc1O (stereo not given)	0	-70	0	?
CC(C)(c1ccccc1)c1ccc(OCC2CO2)cc1 (stereo not given)	0	0	0	0
O=C(CSc1ccccc1)N1CCc2c([nH]c3ccccc23)C1c1ccc(Cl)cc1 (stereo not given)	0	-	-	5µM
C=C(C(=O)c1ccccc1)C(C)CC(=O)c1ccccc1 (stereo not given)	0	?	0	8.9µM
CC(=O)Nc1c(C)nn(-c2ccccc2)c1N1CCC(C(=O)NCc2ccc(Cl)cc2)CC1	0	-	-	0
O=C(Nc1cccc(Cl)c1)Nc1nnc(CC2=CCCCC2)s1	33	0	0	?
CCCCCN(C(=O)CCC(=O)OCC(=O)N(C)Cc1ccccc1C)c1c(N)n(CCCC)c(=O)[nH]c1=O	0	0	0	0
CCCCn1nnnc1C(c1ccccc1)N1CCCN(Cc2ccc(F)cc2)CC1 (stereo not given)	0	-69	0	?
COC(=O)c1cccc(NC(=O)c2cccc(-n3cnnn3)c2)c1	0	0	0	0
